Test [1] is described as follows: inhibitors of TNFa-induced NFkB p65 translocation, primary screen, imaging, HUVEC, MLSMR starter and 10KST1 sets (AID 438;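 active = inhibition above 20% together with a positive visual image hit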;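 note: compound added about 3h40 before a 20 min TNFalpha stimulation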;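 for inhibition: signal is the nuclear over cytoplasmic p65 intensity ratio per well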). The note with it: HUVEC TNFa-induced p65 nuclear translocation; cell count: measured here: nuclei count (cytotoxicity indicator), at 2.08 µM; inhibition: at 2 µM, stronger effect = higher value, 0% TNFa-plus-vehicle, 100% no-TNFa wells.
Test [2] in a line: reduction of polyQ htt aggregates in cells – imaging, exon1htt(103Q)mCFP cells, high-content imaging, primary screen (AID 483;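 active = visual image review flags a hit and inhibition of aggregation exceeds 20%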;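 note: compound exposure lasted 3 days before fixation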;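 for nuclei count: percent of the per-plate median nuclei count of sample wells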). The note with it: exon1htt(103Q)mCFP cell line, aggregate imaging, at 2 µM; inhibition of aggregation: stronger effect = higher value; nuclei count: measured here: cell count, toxicity.
A short description of test [3]: endothelial E-selectin expression blockers – imaging, HUVEC, immunofluorescence, MLSMR starter and 10KST1 sets, primary screen (AID 487;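 active = visually confirmed hit in the image check and inhibition above 20%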;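 for inhibition: signal is fraction of cell area covered by stained E-selectin grains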;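 for nuclei count: 100% = median nuclei count of all wells on the same plate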). The note with it: HUVEC TNFalpha-induced E-selectin immunofluorescence imaging, at 2 µM; inhibition: stronger effect = higher value; nuclei count: measured here: cell number, toxicity.
For test [4], the target named is Voltage-gated potassium channel subunit beta-2 (Rattus norvegicus) (UniProt P62483). Put plainly: inhibitors of rat Kvbeta2 reductase activity – biochemical, NADPH fluorescence, primary screen (AID 622;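 active = fluorescence slope higher than the sample average by over 3 SD, cut at about -0.22 in these data, passing the limit was not always enough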;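 note: slope of raw intensity against log time taken from 70 to 1610 s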). The note with it: recombinant KvBeta, 4-cyanobenzaldehyde reduction, at 10 µM, stronger effect = higher value.
Sequence of Voltage-gated potassium channel subunit beta-2 (Rattus norvegicus) (P62483 whole entry, looked up): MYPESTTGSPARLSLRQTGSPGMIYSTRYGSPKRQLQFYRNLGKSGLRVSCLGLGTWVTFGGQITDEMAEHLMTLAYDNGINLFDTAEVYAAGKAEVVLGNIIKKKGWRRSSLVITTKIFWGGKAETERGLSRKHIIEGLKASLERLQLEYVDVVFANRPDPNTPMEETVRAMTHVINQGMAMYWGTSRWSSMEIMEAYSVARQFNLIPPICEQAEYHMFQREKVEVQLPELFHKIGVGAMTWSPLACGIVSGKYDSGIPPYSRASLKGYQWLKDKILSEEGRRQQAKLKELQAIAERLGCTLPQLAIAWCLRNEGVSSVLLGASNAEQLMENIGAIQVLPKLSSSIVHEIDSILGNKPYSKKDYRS
For test [5] the target is unchanged. Put plainly: enhancers of rat Kvbeta2 NADPH turnover – biochemical, NADPH fluorescence, primary screen (AID 623).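 Note: fluorescence intensity change per second fitted from 20 to 320 s.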 Conditions: Recombinant KvBeta, NADPH fluorescence decrease slope, 10 min; at 10 µM; stronger effect = lower value.
For test [6], the target named is Alpha-2C adrenergic receptor (Homo sapiens) (UniProt P18825). In words: compounds altering alpha2C-coupled GIRK flux – cell-based, HEK293 alpha2C/GIRK1/2, thallium flux, primary screen (AID 624;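 active = fluorescence slope after compound addition differing from the mean of all screened samples at 99.7% confidence, in either direction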;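 note: slope of fluorescence ratio to pre-addition baseline per second over 15 to 24 s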). Conditions: thallium flux BTC fluorescence, at 10 µM, actives lie on both sides.
Sequence of Alpha-2C adrenergic receptor (Homo sapiens) (P18825 whole entry, looked up): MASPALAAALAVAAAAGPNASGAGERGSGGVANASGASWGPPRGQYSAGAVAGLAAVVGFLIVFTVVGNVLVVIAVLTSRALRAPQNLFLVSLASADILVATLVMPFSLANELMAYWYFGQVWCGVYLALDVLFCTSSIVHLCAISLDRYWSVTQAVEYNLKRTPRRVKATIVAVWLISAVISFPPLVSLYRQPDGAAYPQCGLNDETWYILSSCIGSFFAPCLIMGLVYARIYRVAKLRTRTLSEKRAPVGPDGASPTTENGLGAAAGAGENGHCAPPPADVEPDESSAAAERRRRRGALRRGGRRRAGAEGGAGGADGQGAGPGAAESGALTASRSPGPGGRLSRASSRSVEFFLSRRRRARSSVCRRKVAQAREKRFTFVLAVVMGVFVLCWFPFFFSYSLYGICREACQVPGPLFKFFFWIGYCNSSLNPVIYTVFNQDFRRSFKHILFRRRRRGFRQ
Test [7] can be described thus: blockers of RIG-like receptor reporter activation – cell-based, Sendai virus stimulus, luciferase, 10K MLSCN set, TLR/RLR signaling modifier project, primary screen (AID 602276;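 active = inhibition at or above 50% at 10 µM; inactive = inhibition below 50%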;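 note: firefly luciferase from ISG56 promoter only with Renilla not read in this screen; 0% = Sendai virus plus DMSO and 100% = medium plus DMSO without virus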). The note with it: HEK293 RL24 IRF3 luciferase reporter, at 10 µM, stronger effect = higher value.
Test [8] is described as follows: TLR3 IRF3 reporter activation blockers – cell-based, poly I:C stimulus, luciferase, 10K MLSCN set, primary screen (AID 602277;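 active = inhibition of the reporter signal at or above 50%; inactive = inhibition below 50%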). Conditions: HEK293-TLR3 RL24 IRF3 luciferase reporter, at 10 µM, stronger effect = higher value.

Activity calls are given as the source filed them.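 Rule for the calls, unless noted: active = NADPH fluorescence slope more negative than the mean of all samples by about 3 SD, 99.7% confidence; inactive = the rest.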 Where a SMILES comes first, the peptide text is derived from it.

This is an account of results in PubChem BioAssay.

As for `CCOC(=O)C1C2C=CC3(CN(Cc4ccco4)C(=O)C13)O2` (centres undefined), the cell count in test [1] amounted to 480. The inhibition in test [1] was 5.5% (inactive); in test [3], -57.8% (inactive); in test [7] it was 13.9% (inactive); in test [8] it was 21.7% (inactive). The inhibition of aggregation in test [2] is 16.2% (inactive). For the same compound, the nuclei count was 114% in test [2] and 115% in test [3]. In test [4], the fluorescence slope is -0.469 (inactive). In addition, the NADPH fluorescence slope in test [5] is -6.4e-05 (inactive). The slope in test [6] was 0.00537 (inactive).
With `CC(=O)NC(C(=O)NCC(N)=O)C(C)C` (centres undefined) (HELM PEPTIDE1{[ac].[CC(C)C(N[*:1])C(=O)[*:2]].G.[am]}$$$$V2.0), the cell count in test [1] was 517. In addition, the inhibition is -15.2% (inactive) in test [1], 9.9% (inactive) in test [3], -3.54% (inactive) in test [7] and -10.4% (inactive) in test [8]. The inhibition of aggregation in test [2] is -13.6% (inactive). The nuclei count in test [2] was 89.2%; in test [3], 109%. Besides, in test [4], the fluorescence slope is -0.59 (inactive). Also, the NADPH fluorescence slope in test [5] was -3.6e-05 (inactive). The slope in test [6] was 0.00838 (inactive).
For `CC(C(N)=O)N1C(=O)C2C3C=CC(C3)C2C1=O` (centres undefined), in test [1], the cell count was 217. Also, the inhibition is 1.8% (inactive) in test [1], -33.8% (inactive) in test [3], 10.1% (inactive) in test [7] and 11.3% (inactive) in test [8]. Further, the inhibition of aggregation in test [2] was -14% (inactive). For the same compound, the nuclei count in test [2] worked out at 105%; in test [3], 121%. Besides, the fluorescence slope in test [4] was -0.443 (inactive). Also, the NADPH fluorescence slope in test [5] is -2.4e-05 (inactive). Further, the slope in test [6] is 0.00534 (inactive).
Consider `O=C(NCCc1c[nH]c2ccccc12)c1cnc2n(c1=O)CCS2`, for which, in test [1], the cell count is 532. In addition, the inhibition in test [1] was 6.3% (inactive); in test [3], -35.9% (inactive); in test [7], -48.8% (inactive); in test [8], -79.3% (inactive). Moreover, in test [2], the inhibition of aggregation was -8.9% (inactive). The nuclei count in test [2] amounted to 103%; in test [3] it was 90.6%. Also, the fluorescence slope in test [4] is -0.547 (inactive). Moreover, the NADPH fluorescence slope in test [5] was -2.5e-05 (inactive). Also, the slope in test [6] was 0.00796 (inactive).
Take `COCCOC(=O)c1[nH]c2c(c1C)C(=O)CC(c1ccco1)C2` (centres undefined): in test [1], the cell count is 930. Further, the inhibition in test [1] is 12.1% (inactive); in test [3], -169% (inactive); in test [7], 14.2% (inactive); in test [8], 77.7% (active). Besides, in test [2], the inhibition of aggregation is -345% (inactive). The nuclei count stood at 2.7% in test [2] and 95.8% in test [3]. For the same compound, the fluorescence slope in test [4] is -0.568 (inactive). Also, the NADPH fluorescence slope in test [5] is -6.8e-06 (inactive). Besides, the slope in test [6] was 0.00646 (inactive).
For the compound `COc1cc(OC)c(NC(=O)c2ccco2)cc1Cl`, the cell count in test [1] turned out to be 363. Also, the inhibition is 2.2% (inactive) in test [1], -1.1% (inactive) in test [3], 21.8% (inactive) in test [7] and 35% (inactive) in test [8]. Further, in test [2], the inhibition of aggregation is 12.2% (inactive). The nuclei count turned out to be 110% in test [2] and 106% in test [3]. Also, the fluorescence slope in test [4] is -0.407 (inactive). In addition, the NADPH fluorescence slope in test [5] is -4.6e-05 (inactive). Besides, the slope in test [6] is 0.00173 (inactive).
Turning to `O=C(COc1ccccc1)Nc1nc2ccccc2[nH]1`, the cell count in test [1] is 626. For the same compound, the inhibition was -2.6% (inactive) in test [1], 0.2% (inactive) in test [3], -49.9% (inactive) in test [7] and -93.8% (inactive) in test [8]. Moreover, the inhibition of aggregation in test [2] was 2.7% (inactive). Besides, the nuclei count in test [2] came out at 114%; in test [3], 119%. The fluorescence slope in test [4] was -0.45 (inactive). Further, in test [5], the NADPH fluorescence slope is -6.8e-05 (inactive). For the same compound, in test [6], the slope was 0.00605 (inactive).
For the compound `O=C(O)c1cccc(S(=O)(=O)N2CCOCC2)c1`, the cell count in test [1] worked out at 378. The inhibition in test [1] is -0.6% (inactive); in test [3] it was 20.2% (inactive); in test [7], -16% (inactive); in test [8] it was -15.1% (inactive). Further, in test [2], the inhibition of aggregation was 12.5% (inactive). In addition, the results for the nuclei count in test [2] and in test [3] were 95.2% and 99.4%, respectively. Also, the fluorescence slope in test [4] is -0.472 (inactive). In addition, in test [5], the NADPH fluorescence slope is -0.000388 (inactive). Besides, in test [6], the slope is 0.00562 (inactive).
Regarding `Cc1nc(NC(=O)C23CCC(C)(C(=O)O2)C3(C)C)sc1C` (centres undefined), in test [1], the cell count was determined as 595. For the same compound, the inhibition in test [1] was -13.1% (inactive); in test [3], -22.1% (inactive); in test [7], 12.9% (inactive); in test [8] it was 29.5% (inactive). Besides, the inhibition of aggregation in test [2] was 15.4% (inactive). Moreover, the nuclei count in test [2] amounted to 105%; in test [3], 106%. In addition, the fluorescence slope in test [4] was -0.462 (inactive). The NADPH fluorescence slope in test [5] was 8.7e-06 (inactive). In test [6], the slope was 0.00641 (inactive).
In the case of `O=C(CCN1C(=O)COc2ccccc21)NCCN1CCN(c2cccc(Cl)c2)CC1`, the cell count in test [1] was 597. The inhibition was -3.6% (inactive) in test [1], -68.5% (inactive) in test [3], 7.8% (inactive) in test [7] and 7.33% (inactive) in test [8]. In addition, the inhibition of aggregation in test [2] is 0.2% (inactive). The nuclei count in test [2] is 88.9%; in test [3], 112%. In addition, the fluorescence slope in test [4] is -0.602 (inactive). In addition, the NADPH fluorescence slope in test [5] was -2.6e-06 (inactive). Also, the slope in test [6] is 0.00502 (inactive).
With `Cc1cccc2cc(CN(CCCO)C(=O)Nc3ccc(Cl)cc3)c(=O)[nH]c12`, the cell count in test [1] amounted to 402. Further, the inhibition is 5.6% (inactive) in test [1], -307% (inactive) in test [3], 12.2% (inactive) in test [7] and -2.7% (inactive) in test [8]. Also, the inhibition of aggregation in test [2] is -13% (inactive). Moreover, the nuclei count in test [2] is 117%; in test [3], 156%. Moreover, the fluorescence slope in test [4] was -0.646 (inactive). Besides, in test [5], the NADPH fluorescence slope is 1e-05 (inactive). Further, the slope in test [6] was 0.00902 (inactive).
As for `COc1ccc(-c2nc(CSCC(=O)NCc3ccc4c(c3)OCO4)c(C)o2)cc1OC`, the cell count in test [1] stood at 477. In addition, the inhibition in test [1] was -3.3% (inactive); in test [3], -83% (inactive); in test [7], 9.89% (inactive); in test [8], 20.1% (inactive). In addition, the inhibition of aggregation in test [2] was 16.1% (inactive). Also, the nuclei count is 104% in test [2] and 114% in test [3]. In addition, in test [4], the fluorescence slope was -0.43 (inactive). In test [5], the NADPH fluorescence slope was -5.4e-05 (inactive). The slope in test [6] was 0.00553 (inactive).
`O=C(NCc1ccco1)C(c1ccco1)N(C(=O)Cn1nnc2ccccc21)c1ccc2c(c1)CCC2` (centres undefined): the cell count in test [1] is 329. Moreover, the inhibition in test [1] was -8% (inactive); in test [3] it was 23.8% (inactive); in test [7] it was 14.9% (inactive); in test [8], 21.8% (inactive). Besides, the inhibition of aggregation in test [2] was -0.5% (inactive). The nuclei count was determined as 103% in test [2] and 104% in test [3]. Moreover, in test [4], the fluorescence slope is -0.519 (inactive). Besides, the NADPH fluorescence slope in test [5] was -6.5e-06 (inactive). The slope in test [6] was 0.00472 (inactive).
In the case of `Cc1cc(C)n2nc(SCc3cc(=O)n4ccccc4n3)nc2n1`, in test [1], the cell count was 536. The inhibition in test [1] was -16.3% (inactive); in test [3], -75.8% (inactive); in test [7] it was 5.17% (inactive); in test [8], 14.4% (inactive). The inhibition of aggregation in test [2] is 13% (inactive). For the same compound, the nuclei count in test [2] stood at 66.3%; in test [3] it was 112%. Also, the fluorescence slope in test [4] is -0.29 (inactive). The NADPH fluorescence slope in test [5] is -4.7e-06 (inactive). Besides, the slope in test [6] was 0.00424 (inactive).
